HSF1 activator – increases HSF-1 driven luciferase reporter signal; NIH3T3-HGL HSF-1 luciferase reporter, MG132, 8 h; 100% = twice DMSO control signal; activation, % at 9 µM; actives 1.7% (n = 300,000); AID 504408;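 active = mean replicate activation of at least 50% with a set share of replicates each reaching 50%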
NPR1 activator – GC-A (human) enzyme activation. actives 0.14% (n = 370,000). activation, % at 10 µM. AID 1671463. P16066. HEK293 GC-A cells, cGMP TR-FRET, EC30 ANP; 0% at EC30 ANP, 100% saturating ANP; in the data active = activation above about 40%
NPR2 activator – GC-B (human) receptor activation; actives 0.11% (n = 370,000); HEK293-GC-B cells, CNP EC30, cGMP TR-FRET; 0% at EC30 CNP, 100% saturating CNP; P20594; activation, % at 10 µM; AID 1920062;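 active = activation at 10 µM reaching about 35% in either raw or pattern-adjusted values, limit read from the data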
Target sequence (P20594 whole entry, looked up): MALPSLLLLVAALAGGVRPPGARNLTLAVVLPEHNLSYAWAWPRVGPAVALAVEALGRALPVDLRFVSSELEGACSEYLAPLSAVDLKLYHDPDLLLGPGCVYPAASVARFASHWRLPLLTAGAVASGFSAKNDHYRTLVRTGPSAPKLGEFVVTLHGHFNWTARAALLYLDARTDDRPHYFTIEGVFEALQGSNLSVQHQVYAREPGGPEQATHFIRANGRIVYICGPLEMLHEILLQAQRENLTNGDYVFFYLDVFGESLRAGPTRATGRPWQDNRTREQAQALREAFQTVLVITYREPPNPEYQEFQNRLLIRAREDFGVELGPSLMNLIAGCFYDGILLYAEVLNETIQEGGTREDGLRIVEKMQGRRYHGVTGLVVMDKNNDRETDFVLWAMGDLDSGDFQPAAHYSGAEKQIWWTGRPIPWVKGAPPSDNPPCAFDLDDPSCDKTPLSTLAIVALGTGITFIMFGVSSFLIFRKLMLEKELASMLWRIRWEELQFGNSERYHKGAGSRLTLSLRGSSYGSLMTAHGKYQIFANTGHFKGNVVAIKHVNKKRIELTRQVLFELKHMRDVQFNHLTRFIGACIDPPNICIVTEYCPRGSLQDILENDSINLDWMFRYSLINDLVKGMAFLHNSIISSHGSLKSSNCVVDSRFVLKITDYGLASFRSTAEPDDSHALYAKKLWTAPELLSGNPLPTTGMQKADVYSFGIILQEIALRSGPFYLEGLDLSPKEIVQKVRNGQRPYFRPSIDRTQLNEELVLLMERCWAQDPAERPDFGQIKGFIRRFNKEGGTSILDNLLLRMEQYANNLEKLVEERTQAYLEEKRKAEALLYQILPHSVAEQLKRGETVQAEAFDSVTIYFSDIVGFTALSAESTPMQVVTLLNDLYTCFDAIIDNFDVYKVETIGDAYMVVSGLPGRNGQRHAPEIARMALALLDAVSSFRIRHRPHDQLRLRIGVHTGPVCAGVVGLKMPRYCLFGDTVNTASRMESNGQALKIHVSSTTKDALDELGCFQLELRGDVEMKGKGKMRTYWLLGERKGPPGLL
DYRK1A inh – inhibitors of rat Dyrk1A kinase; ADP-Glo luminescence, NFATc1 peptide; inhibition, % at 12.5 µM; actives 0.43% (n = 310,000); in the data active = inhibition above about 50%
HSF1 inhib – HSF1 inhibition; NIH3T3-HGL HSE-luciferase, MG132-induced, luminescence 8 h; active compounds read low; actives 0.77% (n = 300,000); activity change, negative = inhibition, % at 7.5 µM (by protocol);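 active = more than half of replicate wells show activity change below -50%, luminescence cut by over half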;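 note: luciferase reports HSF-1 transcriptional activity via heat shock element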
aDG glyco act – increases alpha dystroglycan glycosylation; Pro5-aDG cells, alpha-DG glycosylation AlphaScreen (IIH6); 0% Pro5, 100% B10-LARGE cell signal; activation, % at 10 µM; actives 0.22% (n = 360,000); AID 624168;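 active = activation of at least 8% versus controls, or a plate z-score of at least 8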;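 note: Pro5 are CHO cells carrying HIG-tagged alpha-DG that lacks glycosylation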
aDG conf – alpha-DG glycosylation activation, confirmation; shares compounds with aDG glyco act; Pro5-aDG cells, IIH6 AlphaLISA; scaled to LARGE-overexpressing B10 cells as 100%; activation, % at 10 µM (by protocol); actives 17% (n = 600); AID 651671;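 active = activation of at least 7% in one or more replicates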;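 note: cells exposed to compound for two days before detection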
Of the large screens only hits and unclear results are named; the others gave an inactive call (follow-up assays come after a bar, where shown). Shown are actives, neighbours in structure and some others; about 2.5% of the full set was active somewhere.

CCn1c(NCc2ccco2)nc2c1c(=O)n(C)c(=O)n2C	aDG glyco act 6.3 | aDG conf inactive
O=C(NCCc1cn2ccccc2n1)c1cc(COc2ccc3ncccc3c2)on1	aDG glyco act 10.1 | aDG conf inactive
Cc1nc(CCNC(=O)CC2C(=O)NCCN2Cc2ccoc2)nc2c1CCCC2 (stereo unspecified)	none
COc1cc(C2CC(=O)Nc3cc(C)c(C)cc32)cc(OC)c1OC (stereo unspecified)	none
O=C(CCN1N=C(c2ccccc2)CCC1=O)NC1CCCC1	aDG glyco act 3.0 | aDG conf inactive
Cc1ccc2ccc3cccnc3c2n1	aDG glyco act 3.6 | aDG conf 4.7
O=C(O)c1cc2ccccc2c2c1C(=O)c1ccccc1-2	none (no result: HSF1 activator, DYRK1A inh, HSF1 inhib)
Cc1cc(C)n(-c2nc(NCCN(C)C)c3c4c(sc3n2)CCCC4)n1	none
CC(=O)Oc1c(Cl)cc(N(C(C)=O)S(=O)(=O)c2ccccc2)c2ccccc12	HSF1 activator inconclusive, aDG glyco act 3.1 (no result: DYRK1A inh) | aDG conf 5.6
COc1ccc(-c2nn(-c3ccccc3)cc2/C=N/O)cc1OC	none
CCS(=O)(=O)Nc1ccc(C2=NN(C(=S)Nc3ccccc3)C(c3ccco3)C2)cc1 (stereo unspecified)	none
CCOc1ccc(-n2cc(C(=O)N3CCCCCC3)c3cc(OC)c(OC)cc3c2=O)cc1	aDG glyco act 5.5 (no result: HSF1 activator, HSF1 inhib) | aDG conf 9.9
CN(C)C(=O)c1cn(-c2ccccc2)nc1-c1cccs1	aDG glyco act 61.6 | aDG conf inactive
Cc1ccc2c(C(=O)CN3CCCC(C)C3)c(C)[nH]c2c1 (stereo unspecified)	none
CN(c1ccccc1)S(=O)(=O)c1ccc(NC(=O)c2ccccc2)cc1	none
CC(C)Nc1nc(-c2ccccn2)nc(-c2ccccc2)c1C#N	aDG glyco act 8.8 | aDG conf inactive
COc1ccc(CCN(C)C(=O)c2cc(-c3ccccc3)nc3ccc(C)cc23)cc1OC	aDG glyco act 7.8 | aDG conf inactive
N#CC(C#N)=C1C(=O)N(CCN2CCCCC2)c2ccccc21	none
CN(C)S(=O)(=O)c1cccc(NC(=O)c2ccc(COc3ccccc3)cc2)c1	aDG glyco act 3.1 | aDG conf inactive
Cc1ccccc1CSc1nnc([C@@H]2CCCN2)o1	aDG glyco act 4.8 | aDG conf inactive
Clc1ccc2c(NCc3ccccc3)ccnc2c1	none
CCN(C(=O)c1ccc(C(C)(C)C)cc1)c1nnc(Cn2nnc3ccccc32)s1	aDG glyco act 7.9 | aDG conf inactive
Cc1cc(C)cc(NC(=S)N=Nc2c(O)n(C)c3ccc(S(=O)(=O)N4CCOCC4)cc23)c1	none
Cc1ccc(S(=O)(=O)N2CCOCC2)cc1C(=O)NC1CCCC1	none
CN(CCCNC(=O)C1CCC(=O)N1Cc1ccccc1Cl)c1ccccc1 (stereo unspecified)	none
Cn1c(=O)[nH]c(=O)c2c1nc(N1CCN(CCO)CC1)n2Cc1ccccc1Cl	none
O=C(c1ccccc1OC(F)F)N1CCN(S(=O)(=O)c2ccc3c(c2)OCCCO3)CC1	aDG glyco act 14 (no result: HSF1 activator, HSF1 inhib) | aDG conf inactive
CC(=O)c1c(C)[nH]c(C(=O)OCC(=O)Nc2ccc(Cl)cc2[N+](=O)[O-])c1C	aDG glyco act 8.4 | aDG conf inactive
CC1(C(=O)Nc2ccc3c(c2)OCCO3)CSCC(=O)N1C1CC1 (stereo unspecified)	aDG glyco act 8.6 (no result: HSF1 activator, DYRK1A inh, HSF1 inhib) | aDG conf inactive
CC1Sc2ccc(C(=O)NCc3ccccn3)cc2NC1=O (stereo unspecified)	aDG glyco act 5.5 (no result: HSF1 activator, DYRK1A inh, HSF1 inhib) | aDG conf inactive
O=C(CN1CCN(S(=O)(=O)c2ccc(F)cc2)CC1)Nc1ccc(Cl)c(C(F)(F)F)c1	aDG glyco act 5.4 | aDG conf inactive
CCOc1ccc(CCNC(=O)COC(=O)c2cc(OC)cc(OC)c2)cc1OCC	aDG glyco act 24 (no result: DYRK1A inh) | aDG conf inactive
C=C(C)C1CC=C(C)C(=NNC(=O)c2ccncc2)C1 (stereo unspecified)	none (no result: HSF1 activator, HSF1 inhib)
Cc1ccc(S(=O)(=O)N2CCOCC2)cc1NC(=O)COC(=O)c1cccc(Cl)c1Cl	none (no result: HSF1 activator, HSF1 inhib)
COCC1CCN(C(=O)c2cc(COc3ccc4ncccc4c3)on2)CC1	aDG glyco act 6.7 | aDG conf inactive
CCCCOc1ccc(CSCCNC(=S)Nc2ccccc2)cc1	none
CCC(c1nnnn1-c1c(C)cccc1C)N1CCN(c2ccc(C(F)(F)F)cc2[N+](=O)[O-])CC1 (stereo unspecified)	aDG glyco act 7.6 (no result: HSF1 activator, NPR1 activator, NPR2 activator, DYRK1A inh, HSF1 inhib) | aDG conf inactive
Cn1cnc([N+](=O)[O-])c1Oc1ccc2ccccc2c1	aDG glyco act 4.7 | aDG conf inactive
CN(C)CCCNS(=O)(=O)c1ccc(NC2CCCCCC2)c([N+](=O)[O-])c1	aDG glyco act 3.3 | aDG conf 4.9
CCCOc1ccccc1N/C(N)=N/c1nc(C)cc(C)n1	none
C=CCc1c(C)nc(C)nc1N/N=C/c1ccc(N(C)C)cc1	aDG glyco act 6.3 | aDG conf inactive
C[C@@H]1CN([C@@H](C)CO)C(=O)CCCn2cc(nn2)CO[C@H]1CN(C)S(=O)(=O)c1ccc2ccccc2c1	none (no result: HSF1 activator, DYRK1A inh, HSF1 inhib)
Cc1ccc(Cc2c(-c3ccc(Cl)cc3)nc3ccc(Cl)cn23)cc1	none (no result: HSF1 activator, DYRK1A inh, HSF1 inhib)
Cc1cccn2c(=O)c(C(=O)NC3CC(C)CC(C)(C)C3)c(O)nc12 (stereo unspecified)	aDG glyco act 3.6 | aDG conf inactive
COc1ccc(-c2cc(-c3cc(OC)ccc3O)[nH]n2)cc1	none
CCOC(=O)Cc1csc(NC(=O)CN(C)S(=O)(=O)c2cccc3cccnc23)n1	none (no result: HSF1 activator, HSF1 inhib)
CC/C(=N\NC(=S)Nc1cc(C)ccc1C)c1ccc(OC(F)F)cc1	aDG glyco act 5.7 | aDG conf inactive
CC(=O)C1=C(C)OC(N)=C(C#N)C1c1cccc2ccccc12 (stereo unspecified)	none
O=C(CN1C(=O)c2ccc(Br)cc2C1=O)NCC1CCCO1 (stereo unspecified)	aDG glyco act 5.5 | aDG conf inactive
CC(C)COc1ccc(CSCCNC(=S)Nc2ccccc2)cc1	aDG glyco act 4.6 | aDG conf 4.9
O=C(CCc1ccccc1)NC(NC(=S)Nc1cccc(Cl)c1)C(Cl)(Cl)Cl (stereo unspecified)	aDG glyco act 7.2 | aDG conf inactive
CC(C)(Oc1ccc(Cl)cc1)C(=O)Nc1ccc2oc(=O)ccc2c1	none
CCC(C)Sc1nc2c(cnn2-c2ccccc2)c(=O)[nH]1 (stereo unspecified)	aDG glyco act 7.7 | aDG conf inactive

Source: PubChem BioAssay (several laboratories)
